The results in this text go back to paper PMC11006913.

Assay in all cases: PBM; 200 nM protein, PBS
Conditions in all cases: dsDNA, one strand shown

Assay [1] addresses HOXB9 (Homo sapiens, UniProt P17482 171-250, T197M).
Assay [2] has as its target HOXA4 (Homo sapiens, UniProt Q00056 201-287, W262R).
The target of assay [3] is HOXC9 (Homo sapiens, UniProt P31274 178-260, K195R).
Assay [4] deals with HOXA7 (Homo sapiens, UniProt P31268 116-202).
Assay [5] deals with HOXC10 (Homo sapiens, UniProt Q9NYD6 254-340).
The target in assay [6] is HOXB6 (Homo sapiens, UniProt P17509 132-218, K202E).
Assay [7] addresses HOXB9 (Homo sapiens, UniProt P17482 171-250).
Assay [8] deals with HOXC9 (Homo sapiens, UniProt P31274 178-260).
Assay [9] deals with HOXC9 (Homo sapiens, UniProt P31274 178-260, R193K).
Assay [10] has as its target HOXA4 (Homo sapiens, UniProt Q00056 201-287).
The target of assay [11] is HOXC10 (Homo sapiens, UniProt Q9NYD6 254-340, K271E).
The target of a further assay is VAX1 (Homo sapiens, UniProt Q5SQQ9 86-172).
Assay [12] addresses HOXB9 (Homo sapiens, UniProt P17482 171-250, R186Q).
Assay [13] concerns the target HOXC9 (Homo sapiens, UniProt P31274 178-260, R222W).
Assay [14] deals with HOXA7 (Homo sapiens, UniProt P31268 116-202, W177C).
For assay [15], the target named is HOXB6 (Homo sapiens, UniProt P17509 132-218).
The next assay concerns the target T1, VENTX (Homo sapiens, UniProt O95231 78-163).
T1 sequence: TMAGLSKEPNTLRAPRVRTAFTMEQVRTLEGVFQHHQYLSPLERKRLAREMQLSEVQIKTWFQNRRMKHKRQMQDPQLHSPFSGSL

The next assay concerns the target T2, PAX4 (Homo sapiens, UniProt O43316 9-242, R227W).
T2 sequence: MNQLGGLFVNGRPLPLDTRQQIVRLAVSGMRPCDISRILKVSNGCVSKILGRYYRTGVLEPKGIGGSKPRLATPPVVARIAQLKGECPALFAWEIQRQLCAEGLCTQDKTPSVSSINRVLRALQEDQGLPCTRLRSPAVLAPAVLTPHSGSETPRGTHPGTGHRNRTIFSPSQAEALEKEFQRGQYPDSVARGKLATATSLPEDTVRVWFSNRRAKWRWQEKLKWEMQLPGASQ

In assay [16] the target is HOXA2 (Homo sapiens, UniProt O43364 129-215, Y150S).
The target of assay [17] is HOXA2 (Homo sapiens, UniProt O43364 129-215).
HOXA2 (Homo sapiens, UniProt O43364 129-215), sequence (O43364 129-215): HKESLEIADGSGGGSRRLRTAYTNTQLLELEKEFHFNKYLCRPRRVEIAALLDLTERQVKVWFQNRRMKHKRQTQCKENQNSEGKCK

VAX1, sequence (Q5SQQ9 86-172): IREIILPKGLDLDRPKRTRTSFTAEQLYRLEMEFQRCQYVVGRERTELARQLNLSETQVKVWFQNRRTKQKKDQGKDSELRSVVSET
HOXB6 (Homo sapiens, UniProt P17509 132-218), sequence (P17509 132-218): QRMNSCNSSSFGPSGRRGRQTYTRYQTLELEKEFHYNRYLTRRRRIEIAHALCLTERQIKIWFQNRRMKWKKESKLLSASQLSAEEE
HOXA7 (Homo sapiens, UniProt P31268 116-202, W177C), sequence (P31268 116-202 W177C): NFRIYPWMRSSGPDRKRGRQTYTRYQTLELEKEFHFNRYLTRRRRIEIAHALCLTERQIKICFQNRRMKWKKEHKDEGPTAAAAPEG
HOXA2 (Homo sapiens, UniProt O43364 129-215, Y150S), sequence (O43364 129-215 Y150S): as the sequence (O43364 129-215) above, with Y22S counted along it
HOXB6 (Homo sapiens, UniProt P17509 132-218, K202E), sequence (P17509 132-218 K202E): as the sequence (P17509 132-218) above, with K71E counted along it
HOXB9 (Homo sapiens, UniProt P17482 171-250, T197M), sequence (P17482 171-250 T197M): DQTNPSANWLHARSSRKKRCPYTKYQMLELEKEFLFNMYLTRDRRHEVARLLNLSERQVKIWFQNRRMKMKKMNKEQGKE
HOXA7 (Homo sapiens, UniProt P31268 116-202), sequence (P31268 116-202): as the sequence (P31268 116-202 W177C) above, with C62W counted along it
HOXB9 (Homo sapiens, UniProt P17482 171-250, R186Q), sequence (P17482 171-250 R186Q): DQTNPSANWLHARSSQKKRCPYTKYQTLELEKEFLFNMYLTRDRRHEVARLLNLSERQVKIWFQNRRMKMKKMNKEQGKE
HOXB9 (Homo sapiens, UniProt P17482 171-250), sequence (P17482 171-250): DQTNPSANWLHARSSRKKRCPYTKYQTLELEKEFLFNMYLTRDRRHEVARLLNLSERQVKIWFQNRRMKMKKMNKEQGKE
HOXA4 (Homo sapiens, UniProt Q00056 201-287), sequence (Q00056 201-287): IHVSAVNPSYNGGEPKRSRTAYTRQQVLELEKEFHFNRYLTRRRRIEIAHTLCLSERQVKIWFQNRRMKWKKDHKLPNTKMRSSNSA
HOXA4 (Homo sapiens, UniProt Q00056 201-287, W262R), sequence (Q00056 201-287 W262R): as the sequence (Q00056 201-287) above, with W62R counted along it
HOXC9 (Homo sapiens, UniProt P31274 178-260, R222W), sequence (P31274 178-260 R222W): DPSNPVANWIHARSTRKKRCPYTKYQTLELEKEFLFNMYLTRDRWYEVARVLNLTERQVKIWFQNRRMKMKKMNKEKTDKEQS
HOXC9 (Homo sapiens, UniProt P31274 178-260), sequence (P31274 178-260): as the sequence (P31274 178-260 R222W) above, with W45R counted along it
HOXC10 (Homo sapiens, UniProt Q9NYD6 254-340, K271E), sequence (Q9NYD6 254-340 K271E): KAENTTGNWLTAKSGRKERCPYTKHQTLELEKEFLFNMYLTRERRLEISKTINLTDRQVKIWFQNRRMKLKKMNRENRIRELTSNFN
HOXC9 (Homo sapiens, UniProt P31274 178-260, K195R), sequence (P31274 178-260 K195R): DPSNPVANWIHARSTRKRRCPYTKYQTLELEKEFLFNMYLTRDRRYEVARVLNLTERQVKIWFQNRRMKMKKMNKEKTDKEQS
HOXC10 (Homo sapiens, UniProt Q9NYD6 254-340), sequence (Q9NYD6 254-340): as the sequence (Q9NYD6 254-340 K271E) above, with E18K counted along it
HOXC9 (Homo sapiens, UniProt P31274 178-260, R193K), sequence (P31274 178-260 R193K): as the sequence (P31274 178-260 R222W) above, with R16K, W45R counted along it

For the sequence ATTAATAG, the binding signal was 10.1 upbm affinity estimate (log intensity, higher = more binding, comparable within an allelic series) in the assay with HOXB9 [1]; 10.6 upbm affinity estimate (log intensity, higher = more binding, comparable within an allelic series) with HOXA4 [2]; 12.7 upbm affinity estimate (log intensity, higher = more binding, comparable within an allelic series) with HOXC9 [3]; 11.6 upbm affinity estimate (log intensity, higher = more binding, comparable within an allelic series) with HOXA7 [4]; 12.2 upbm affinity estimate (log intensity, higher = more binding, comparable within an allelic series) with HOXC10 [5]; 10.1 upbm affinity estimate (log intensity, higher = more binding, comparable within an allelic series) with HOXB6 [6]. Besides, the binding signal with HOXB9 [7] was 11.9 upbm affinity estimate (log intensity, higher = more binding, comparable within an allelic series); with HOXC9 [8], 12.6 upbm affinity estimate (log intensity, higher = more binding, comparable within an allelic series); with HOXC9 [9] it was 12.6 upbm affinity estimate (log intensity, higher = more binding, comparable within an allelic series); with HOXA4 [10], 13.6 upbm affinity estimate (log intensity, higher = more binding, comparable within an allelic series); in the assay with HOXC10 [11], 12 upbm affinity estimate (log intensity, higher = more binding, comparable within an allelic series); with VAX1, 12.6 upbm affinity estimate (log intensity, higher = more binding, comparable within an allelic series). Further, the binding signal was 11.7 upbm affinity estimate (log intensity, higher = more binding, comparable within an allelic series) in the assay with HOXB9 [12]; 11.1 upbm affinity estimate (log intensity, higher = more binding, comparable within an allelic series) with HOXC9 [13]; 9.03 upbm affinity estimate (log intensity, higher = more binding, comparable within an allelic series) with HOXA7 [14]; 12 upbm affinity estimate (log intensity, higher = more binding, comparable within an allelic series) with HOXB6 [15].
ACCAATTA: the binding signal is 9.73 upbm affinity estimate (log intensity, higher = more binding, comparable within an allelic series) with HOXB9 [1]; 12.8 upbm affinity estimate (log intensity, higher = more binding, comparable within an allelic series) with VENTX; 11.2 upbm affinity estimate (log intensity, higher = more binding, comparable within an allelic series) in the assay with HOXA7 [4]; 9.84 upbm affinity estimate (log intensity, higher = more binding, comparable within an allelic series) with HOXB6 [6]; 11.1 upbm affinity estimate (log intensity, higher = more binding, comparable within an allelic series) with HOXB9 [7]; 12.8 upbm affinity estimate (log intensity, higher = more binding, comparable within an allelic series) with VAX1. In addition, the binding signal is 10.9 upbm affinity estimate (log intensity, higher = more binding, comparable within an allelic series) with HOXB9 [12]; 10.8 upbm affinity estimate (log intensity, higher = more binding, comparable within an allelic series) with PAX4; 10.9 upbm affinity estimate (log intensity, higher = more binding, comparable within an allelic series) with HOXA2 [16]; 8.84 upbm affinity estimate (log intensity, higher = more binding, comparable within an allelic series) with HOXA7 [14]; 12.1 upbm affinity estimate (log intensity, higher = more binding, comparable within an allelic series) with HOXA2 [17]; 11.7 upbm affinity estimate (log intensity, higher = more binding, comparable within an allelic series) with HOXB6 [15].
With AATTAGTA, the binding signal was 9.94 upbm affinity estimate (log intensity, higher = more binding, comparable within an allelic series) with HOXB6 [6]; 11 upbm affinity estimate (log intensity, higher = more binding, comparable within an allelic series) in the assay with PAX4; 11.3 upbm affinity estimate (log intensity, higher = more binding, comparable within an allelic series) with HOXB6 [15].
Consider AATTAGCA, for which the binding signal in the assay with PAX4 is 10.9 upbm affinity estimate (log intensity, higher = more binding, comparable within an allelic series); with HOXA2 [16], 10.8 upbm affinity estimate (log intensity, higher = more binding, comparable within an allelic series); with HOXA2 [17], 12.1 upbm affinity estimate (log intensity, higher = more binding, comparable within an allelic series).
Turning to AATTAACT, the binding signal with HOXA7 [4] is 11.2 upbm affinity estimate (log intensity, higher = more binding, comparable within an allelic series); with HOXB6 [6], 9.99 upbm affinity estimate (log intensity, higher = more binding, comparable within an allelic series); in the assay with PAX4, 10.9 upbm affinity estimate (log intensity, higher = more binding, comparable within an allelic series); with HOXA7 [14] it was 8.89 upbm affinity estimate (log intensity, higher = more binding, comparable within an allelic series); with HOXB6 [15] it was 11.6 upbm affinity estimate (log intensity, higher = more binding, comparable within an allelic series).
Consider AATTAAGA, for which the binding signal in the assay with PAX4 was 10.8 upbm affinity estimate (log intensity, higher = more binding, comparable within an allelic series).
Take CCCAATTA: the binding signal with VENTX was 12.4 upbm affinity estimate (log intensity, higher = more binding, comparable within an allelic series); in the assay with VAX1 it was 12.7 upbm affinity estimate (log intensity, higher = more binding, comparable within an allelic series); with PAX4 it was 10.7 upbm affinity estimate (log intensity, higher = more binding, comparable within an allelic series).
In the case of CCGAGCGG, the binding signal in the assay with HOXA4 [2] was 9.72 upbm affinity estimate (log intensity, higher = more binding, comparable within an allelic series); with HOXA4 [10] it was 9.77 upbm affinity estimate (log intensity, higher = more binding, comparable within an allelic series).
With AATTAGAT, the binding signal with PAX4 is 10.9 upbm affinity estimate (log intensity, higher = more binding, comparable within an allelic series).
On to GACAATTA, for which the binding signal with HOXB9 [1] was 9.97 upbm affinity estimate (log intensity, higher = more binding, comparable within an allelic series); with HOXA7 [4] it was 11.2 upbm affinity estimate (log intensity, higher = more binding, comparable within an allelic series); with HOXB6 [6], 9.96 upbm affinity estimate (log intensity, higher = more binding, comparable within an allelic series); with HOXA7 [14] it was 8.85 upbm affinity estimate (log intensity, higher = more binding, comparable within an allelic series); with HOXB6 [15], 11.7 upbm affinity estimate (log intensity, higher = more binding, comparable within an allelic series).
For CAATTAGA, the binding signal with VAX1 is 12.6 upbm affinity estimate (log intensity, higher = more binding, comparable within an allelic series).
For the sequence CAAATTAA, the binding signal with PAX4 is 11 upbm affinity estimate (log intensity, higher = more binding, comparable within an allelic series).
As for AATTAGTG, the binding signal in the assay with VENTX was 12.3 upbm affinity estimate (log intensity, higher = more binding, comparable within an allelic series); with VAX1 it was 12.8 upbm affinity estimate (log intensity, higher = more binding, comparable within an allelic series); with PAX4, 11.1 upbm affinity estimate (log intensity, higher = more binding, comparable within an allelic series); with HOXA2 [16] it was 10.8 upbm affinity estimate (log intensity, higher = more binding, comparable within an allelic series); with HOXA2 [17], 12.2 upbm affinity estimate (log intensity, higher = more binding, comparable within an allelic series).
